Results filed as inconclusive are left out. Activity calls are given as the source filed them. Unless noted, the call rests on the fitted dose curve; in most records, active means well fitted curve in the direction sought with a large enough effect in the repeat runs; inconclusive means weak or mixed curves; inactive means no such curve, though single readings can be large; an effect the other way counts as inactive or inconclusive.
Experiments:
[1] = biological target: Luciferin 4-monooxygenase (Photinus pyralis) (UniProt P08659); test: qHTS assay to identify small molecule inhibitors of firefly luciferase (AID 1224835); further: nearly all actives have a fitted effect of over 25% in size; further: potency means the concentration at half of the fitted maximal effect
Luciferin 4-monooxygenase (Photinus pyralis), sequence (P08659 whole entry, looked up): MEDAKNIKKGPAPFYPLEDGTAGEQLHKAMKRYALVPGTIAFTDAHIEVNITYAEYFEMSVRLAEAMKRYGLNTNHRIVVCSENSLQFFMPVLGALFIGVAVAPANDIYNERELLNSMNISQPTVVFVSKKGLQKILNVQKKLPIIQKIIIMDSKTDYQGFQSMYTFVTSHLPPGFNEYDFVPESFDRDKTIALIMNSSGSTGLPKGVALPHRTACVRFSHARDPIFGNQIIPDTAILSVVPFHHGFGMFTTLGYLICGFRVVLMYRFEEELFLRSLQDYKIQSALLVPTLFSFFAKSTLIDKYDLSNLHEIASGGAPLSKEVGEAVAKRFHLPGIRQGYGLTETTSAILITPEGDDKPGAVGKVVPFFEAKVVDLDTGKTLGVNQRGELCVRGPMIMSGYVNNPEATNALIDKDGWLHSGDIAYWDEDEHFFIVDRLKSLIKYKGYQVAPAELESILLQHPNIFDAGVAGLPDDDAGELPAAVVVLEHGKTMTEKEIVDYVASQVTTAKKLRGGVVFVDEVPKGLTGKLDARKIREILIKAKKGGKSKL
Procedure, shortened: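 Quantitative HTS format; KM concentrations of both substrates. Purified P. pyralis FLuc activity quantified from luminescence images.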

[2] = qHTS assay to identify small molecule agonists of the constitutive androstane receptor (CAR) signaling pathway - cell viability counter screen (AID 1224836); further: nearly all actives have a fitted effect of over 45% in size; further: potency means the concentration at half of the fitted maximal effect
Procedure, shortened: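 Fluorescence from CellTiter-Fluor indicates live cells after 23 h exposure. The human hepatoma line expresses hCAR and a CYP2B6-2.2kb reporter. Incubation medium contains 0.75 uM PK11195 (final).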

[3] = qHTS assay to identify small molecule antagonists of the constitutive androstane receptor (CAR) signaling pathway - cell viability counter screen (AID 1224837); further: nearly all actives have a fitted effect of over 45% in size; further: potency means the concentration at half of the fitted maximal effect
Procedure, shortened: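 Multiplexed cytotoxicity read-out for the CAR antagonist screen: double-stable HepG2-CYP2B6-hCAR cells co-treated with 50 nM CITCO (final) and compound over 15 concentrations, incubated 23 hr, then assessed by CellTiter-Fluor fluorescence.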

[4] = biological target: Nuclear receptor subfamily 1 group I member 3 (Homo sapiens) (UniProt Q14994); test: qHTS assay to identify small molecule antagonists of the constitutive androstane receptor (CAR) signaling pathway (AID 1224838); further: nearly all actives have a fitted effect of over 40% in size
Nuclear receptor subfamily 1 group I member 3 (Homo sapiens), sequence (Q14994 whole entry, looked up): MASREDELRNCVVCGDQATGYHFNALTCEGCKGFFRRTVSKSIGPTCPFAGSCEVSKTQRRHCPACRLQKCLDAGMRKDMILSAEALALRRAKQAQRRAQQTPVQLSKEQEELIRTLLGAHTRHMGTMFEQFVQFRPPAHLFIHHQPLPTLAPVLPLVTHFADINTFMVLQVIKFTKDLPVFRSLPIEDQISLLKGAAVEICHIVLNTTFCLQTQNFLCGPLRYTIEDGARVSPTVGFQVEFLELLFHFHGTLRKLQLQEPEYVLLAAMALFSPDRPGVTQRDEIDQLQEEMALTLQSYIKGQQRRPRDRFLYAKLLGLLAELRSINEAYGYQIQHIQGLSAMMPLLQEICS
Procedure, shortened: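 Compounds were titrated across 15 concentrations onto HepG2 cells double-stably expressing hCAR and a CYP2B6-2.2kb reporter, together with 50 nM CITCO (final). After 24 h at 37 C, luciferase activity was measured by luminescence.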

[5] = biological target: Nuclear receptor subfamily 1 group I member 3 (Homo sapiens) (UniProt Q14994); test: qHTS assay to identify small molecule agonists of the constitutive androstane receptor (CAR) signaling pathway (AID 1224839); further: nearly all actives have a fitted effect of over 15% in size; further: potency means the concentration at half of the fitted maximal effect;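 on activation: HepG2 cells stably carrying human CAR and a CYP2B6 luciferase reporter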
Procedure, shortened: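 Stable hCAR/CYP2B6-2.2kb HepG2 line in DMEM with 10% FBS; compounds (15 concentrations) and 0.75 uM PK11195 final, 24 h at 37 C/5% CO2, then ONE-Glo luminescence after 30 min.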

[6] = qHTS assay to identify small molecule antagonists of the estrogen related receptor signaling pathway with the pleiotropic PPARgamma coactivator (PGC) from Tox21 10K library - cell viability counter screen (AID 1224840; active means well fitted cell-killing curve with a large enough effect in the repeat runs, not every such curve was filed as active; further: nearly all actives have a fitted effect of over 40% in size)
Procedure, shortened: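 Step one, plate 2,000 PGC/ERR cells per well; step two, incubate 6 h at 37 C/5% CO2; step three, pin-transfer compounds; step four, incubate 17.5 h; step five, add CellTiter-Fluor and read fluorescence after 30 min.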

[7] = qHTS assay to identify small molecule antagonists of the estrogen related receptor signaling pathway with the pleiotropic PPARgamma coactivator (PGC) from Tox21 10K library (AID 1224841; call rule not given here; further: actives are mostly falling curves and most rising ones were filed inactive; nearly all actives have a fitted effect of over 50% in size)
Procedure, shortened: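 Antagonism in this quantitative HTS is taken from loss of luciferase signal in PGC/ERR cells. Cells (2,000/well) are treated with compounds in DMSO after a 6 h settling period and read by One-Glo luminescence after 18 h.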

[8] = qHTS assay to identify small molecule agonists of the estrogen related receptor signaling pathway with the pleiotropic PPARgamma coactivator (PGC) from Tox21 10K library (AID 1224842); further: nearly all actives have a fitted effect of over 15% in size; further: potency means the concentration at half of the fitted maximal effect
Procedure, shortened: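 PGC/ERR reporter cells (NTP line) were seeded 2,000 per well, rested 6 h at 37 C/5% CO2, then pin-dosed with compounds in DMSO for 18 h at 37 C; luciferase read by One-Glo luminescence after 30 min at room temperature.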

[9] = qHTS assay to identify small molecule agonists of the hypoxia (HIF-1) signaling pathway - cell viability counter screen (AID 1224844; calls by dose curve; further: nearly all actives have a fitted effect of over 50% in size)
Procedure, shortened: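 Tox21 10K compounds were added to HRE-bla ME-180 cells (0.5% dialyzed FBS) and incubated 17 hrs at 37C; ATP-based CellTiter-Glo luminescence then reported cell viability in the same wells.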

[10] = qHTS assay to identify small molecule agonists of the hypoxia (HIF-1) signaling pathway (AID 1224846; active means well fitted activation curve with a large enough effect in the signal ratio in the repeat runs, not every such curve was filed as active; the % refers to the signal ratio)
Procedure, shortened: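 Steps: seed ME-180 HRE-bla cells (2,000/well, 0.5% dialyzed FBS); incubate 5 hrs at 37C; pin-transfer compounds or DMSO; incubate 17 hrs; add LiveBLAzer B/G substrate CCF4-AM; measure reporter activation by FRET.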

[11] = qHTS assay to identify small molecule agonists of H2AX - cell viability counter screen (AID 1224847; calls by dose curve; further: top concentration of the series differs between compounds; nearly all actives have a fitted effect of over 30% in size)
Procedure, shortened: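 Viability of CHO-K1 (wild type) cells after 3 hr compound exposure was measured by CellTiter-Glo luminescence.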

[12] = qHTS assay to identify small molecule antagonists of the estrogen related receptor (ERR) signaling pathway from Tox21 library (AID 1224848); further: nearly all actives have a fitted effect of over 50% in size
Procedure, shortened: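 Cells: ERR line, 2,000/well; 6 h preincubation 37 C/5% CO2. Cpd in DMSO via pin tool; 18 h, 37 C. ONE-Glo, 30 min RT, luminescence.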

[13] = qHTS assay to identify small molecule agonists of the estrogen related receptor (ERR) signaling pathway from Tox21 library (AID 1224849; calls by dose curve; further: nearly all actives have a fitted effect of over 15% in size); conditions: ERR reporter cell line, ONE-Glo luciferase, 18 h; at 92.4 µM (top of the series) unless noted
Procedure, shortened: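 Agonist signal is luciferase luminescence from an ERR reporter cell line treated 18 h at 37 C with DMSO-dissolved compounds, read 30 min after ONE-Glo addition at room temperature.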

[14] = qHTS RealTime-Glo MT Cell Viability Assay in HepG2 cells - 24 hour (AID 1224867); further: nearly all actives have a fitted effect of over 50% in size
Procedure, shortened: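 HepG2 suspension premixed with RealTime-Glo reagents is plated at 600 cells per well and left 5 h at 37 C/5% CO2. Compounds in DMSO then go in, and bioluminescence reflecting viable cell number is recorded over 40 h.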

[15] = qHTS RealTime-Glo MT Cell Viability Assay in HEK293 cells - 32 hour (AID 1224868)
Procedure, shortened: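 Reads taken at 0, 8, 16, 24, 32 and 40 h from the same wells. HEK293 cells (600/well) carried RealTime-Glo reagents from seeding, with compound added after a 5 h settle at 37 C.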

[16] = A CellTox Green Cytotoxicity Assay to monitor cytotoxicity in HEK293 cells - 0 hour (AID 1224869); further: nearly all actives have a fitted effect of over 50% in size
Procedure, shortened: (§1)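 Cytotoxicity was tracked continuously in HEK293 cells by a DNA-binding dye excluded from viable cells. Compounds were transferred in DMSO 5 h after seeding; fluorescence was recorded at intervals up to 40 h.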

[17] = A CellTox Green Cytotoxicity Assay to monitor cytotoxicity in HEK293 cells - 40 hour (AID 1224871); further: nearly all actives have a fitted effect of over 45% in size
Procedure, shortened: as §1

[18] = qHTS assay to identify small molecule agonists of H2AX (AID 1224845; active means well fitted activation curve with a large enough effect in the signal ratio in the repeat runs, not every such curve was filed as active; the % refers to the signal ratio)
Procedure, shortened: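 Wild-type CHO-K1 cells plated overnight, then exposed 3 hr at 37C to compounds at 15 concentrations (0.76% DMSO). Lysed, then HTRF anti-pH2AX(S139)-cryptate/anti-H2AX-d2 detection after 24 hr at room temperature; emissions 665 and 620 nm.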

[19] = biological target: Thyrotropin receptor (Homo sapiens) (UniProt P16473); test: qHTS assay to identify small molecule agonists of the thyroid stimulating hormone receptor (TSHR) signaling pathway (AID 1224843; calls by dose curve; further: nearly all actives have a fitted effect of over 45% in size)
Thyrotropin receptor (Homo sapiens), sequence (P16473 whole entry, looked up): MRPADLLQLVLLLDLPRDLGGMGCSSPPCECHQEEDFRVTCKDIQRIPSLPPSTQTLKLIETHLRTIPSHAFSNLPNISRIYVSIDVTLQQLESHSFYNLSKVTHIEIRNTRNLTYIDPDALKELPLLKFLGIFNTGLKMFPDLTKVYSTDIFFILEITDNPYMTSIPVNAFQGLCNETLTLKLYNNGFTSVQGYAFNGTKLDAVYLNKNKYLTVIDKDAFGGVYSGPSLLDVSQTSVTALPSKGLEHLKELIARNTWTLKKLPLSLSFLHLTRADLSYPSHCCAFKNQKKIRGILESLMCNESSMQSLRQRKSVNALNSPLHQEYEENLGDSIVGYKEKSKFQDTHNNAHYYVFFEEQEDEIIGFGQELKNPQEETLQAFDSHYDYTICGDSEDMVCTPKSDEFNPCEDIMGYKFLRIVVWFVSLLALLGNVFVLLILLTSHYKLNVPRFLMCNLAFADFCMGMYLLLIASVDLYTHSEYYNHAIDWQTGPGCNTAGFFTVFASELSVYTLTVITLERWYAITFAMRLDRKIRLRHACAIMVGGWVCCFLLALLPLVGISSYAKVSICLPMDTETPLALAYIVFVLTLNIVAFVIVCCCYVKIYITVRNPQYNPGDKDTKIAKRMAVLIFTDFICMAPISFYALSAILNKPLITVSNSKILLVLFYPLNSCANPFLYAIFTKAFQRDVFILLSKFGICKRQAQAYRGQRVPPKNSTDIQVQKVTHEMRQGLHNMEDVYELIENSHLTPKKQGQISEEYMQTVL
Procedure, shortened: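 TSHR-expressing HEK293 cells (800 per well) were exposed to compounds for 30 min at room temperature. cAMP was then detected by HTRF competition with cAMP-d2 and anti-cAMP cryptate, read after 1 h at room temperature. Fifteen concentrations, triplicate.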

[20] = qHTS RealTime-Glo MT Cell Viability Assay in HepG2 cells - 40 hour (AID 1224870); further: nearly all actives have a fitted effect of over 50% in size
Procedure, shortened: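 HepG2 cells mixed with RealTime-Glo MT reagents (NanoLuc plus cell-permeant prosubstrate) were seeded at 600 cells/well, incubated 5 h at 37 C/5% CO2, then pinned with compounds in DMSO; nonlytic luminescence tracked viability during 40 h treatment.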
On the % scale 0 is the no-effect control and ±100 the full control effect.

Cc1cc2c(s1)Nc1ccccc1N=C2N1CCN(C)CC1
active: Potency [2] 8.41 µM | Potency [3] 3.35 µM
inactive: Potency [1] | Potency [4] | Potency [5] | Potency [6] | Potency [7] | Potency [8] | Potency [9] | outcome [10] | Potency [11] | Potency [12] | activity change, positive = activation [13] -1.9% [at 42.5 µM] | Potency [14] | Potency [15] | Potency [16] | Potency [17]

CCCCc1ccc2nc(NC(=O)OC)[nH]c2c1
active: Potency [1] 3.47 µM | Potency [5] 5.96 µM | Potency [8] 3.76 µM | activity change, positive = activation [13] 17.3% [at 42.5 µM]
inactive: Potency [2] | Potency [3] | Potency [4] | Potency [6] | Potency [7] | Potency [18] | outcome [10] | Potency [12] | Potency [14] | Potency [16] | Potency [17]

O=C(O)c1ccccc1Nc1cc(Cl)ccc1C(=O)O
inactive: activity change, negative = inhibition [1] -7.25% [at 23.6 µM] | viability change, negative = cytotoxic [2] -10% [at 19 µM] | activity change, negative = cytotoxicity [3] -10.7% [at 19 µM] | activity, negative = inhibition [4] -20% [at 19 µM] | activation [5] -3.13% [at 19 µM] | viability change, negative = cytotoxic [6] -4.89% [at 19 µM] | activity, negative = inhibition [7] 1.12% [at 19 µM] | activation [8] 0.171% [at 19 µM] | activation [19] -5.91% [at 19 µM] | activation (H2AX phosphorylation) [18] 5.25% [at 31.6 µM] | activation [10] -1.19% [at 15.8 µM] | activity, negative = inhibition [12] -10.4% [at 19 µM] | activity change, positive = activation [13] -5.59% [at 19 µM] | activity change, negative = cytotoxicity [14] -0.715% [at 15.8 µM] | activity change, negative = cytotoxic [15] 3.41% [at 15.8 µM] | cytotoxicity [16] 1.27% [at 15.8 µM] | activity change, negative = cytotoxic [20] -5.11% [at 15.8 µM] | cytotoxicity increase [17] -12.4% [at 15.8 µM]

COc1cc(Cl)ccc1Cl
inactive: Potency [1] | Potency [2] | Potency [3] | Potency [4] | Potency [5] | Potency [6] | Potency [19] | Potency [9] | Potency [18] | outcome [10] | Potency [11] | Potency [14] | Potency [15] | Potency [16] | Potency [20]

CC(C)C(=O)OC/C=C/c1ccccc1
inactive: Potency [2] | Potency [3] | Potency [4] | Potency [5] | Potency [6] | Potency [7] | Potency [8] | Potency [19] | Potency [9] | Potency [18] | outcome [10] | Potency [11] | Potency [12] | activity change, positive = activation [13] 4.91% | Potency [14] | Potency [15] | Potency [16] | Potency [20] | Potency [17]
active: Potency [1] 71 µM

CO[Si](C)(C)OC
inactive: Potency [1] | Potency [2] | Potency [3] | Potency [4] | Potency [5] | Potency [6] | Potency [7] | Potency [8] | Potency [19] | Potency [9] | Potency [18] | outcome [10] | Potency [11] | Potency [12] | activity change, positive = activation [13] 4.8% | Potency [14] | Potency [15] | Potency [16] | Potency [20] | Potency [17]

CCOc1ccc2nc(N)sc2c1
active: Potency [1] 19.9 µM | Potency [5] 21.5 µM | Potency [8] 27.1 µM | activity change, positive = activation [13] 78%
inactive: Potency [2] | Potency [3] | Potency [4] | Potency [6] | Potency [7] | Potency [19] | Potency [9] | outcome [10] | Potency [12] | Potency [14] | Potency [15] | Potency [16] | Potency [20] | Potency [17]
